Experimental data as given in PubChem BioAssay AID1745848 (National Center for Advancing Translational Sciences (NCATS), 2022).
Screen size: about 2,100 compounds; about 940 (45%) were called active. Inconclusive results (about 48%) are left out. Calls follow the shape of the dose curve; as a rule, active = well fitted inhibition curve with a large enough effect; inconclusive = small, poorly fitted or top-dose-only effect; inactive = no such curve, though single readings can be large or run the other way. The set was probably picked from earlier hits. The list shows a part of the results.

experiment: Confirmatory qHTS for Inhibitors of ATXN expression; settings: ATXN2-luciferase reporter cells, luminescence, 24 h; series mostly up to 11.5 µM; also: nearly all actives have a fitted effect of over 65% in size
Outline: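 Cells carrying ATXN2-luciferase reporter exposed 24 h at 37 C to compound. Viability then read by CellTiter-Fluor (25 uM GF-AFC, 30 min), followed by SteadyGlo luminescence; medium-only wells set 100% inhibition.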
Potency is read from the fitted curve at half-maximal effect.

| SMILES | Potency |
| --- | --- |
| Cc1sc2nc(CN3CCCC3)nc(N3CCC(C(N)=O)CC3)c2c1C | inactive |
| Cc1nc(C(F)(F)F)c(C(=O)N/N=C(\N)c2ccccn2)s1 | 14.1 µM (active) |
| COc1ccc(O)c(/C=N/NC(=O)CCC(=O)Nc2cccc(C)c2)c1 | 14.1 µM (active) |
| CCN1CCN(CCCNC(=O)c2ccc(/C=C3/Sc4ccccc4N(Cc4ccccc4F)C3=O)cc2)CC1 | 28.2 µM (active) |
| CCn1cc(C(=O)NCc2ccccc2)c(=O)c2cc(F)c(N3CCN(C(=O)c4ccco4)CC3)cc21 | 28.2 µM (active) |
| COc1ccccc1C(CCNCc1ccccc1)c1ccc(OC(C)C)cc1 (stereo unspecified) | 3.98 µM (active) |
| O=C(N/N=C/c1ccccc1O)C1CCCC1 | 28.2 µM (active) |
| CC1CC2(C)Oc3ccccc3CC2C(C)C1CNCCCN(C)C (stereo unspecified) | 14.1 µM (active) |
| Cc1cc(C(=O)CN2C(=O)c3ccccc3S2(=O)=O)c(C)n1C(C)C | 1.58 µM (active) |
| Cc1ccc2nc(NC(=O)CSCC(=O)OCC(=O)c3ccc(Br)cc3)sc2c1 | 3.55 µM (active) |
| Cc1cccc(OCC(=O)NCC(=O)N/N=C/c2cc(Br)cc(Br)c2O)c1 | 8.91 µM (active) |
| COC(=O)c1ccccc1COc1cccn2c(N(C)Cc3cccs3)c(C)nc12 | 28.2 µM (active) |
| O=c1cc(-c2c(F)c(F)c(F)c(F)c2F)oc2ccccc12 | 3.55 µM (active) |
| CN1C/C(=C/c2cccnc2)C(=O)/C(=C/c2cccnc2)C1 | inactive |
| CCN(c1ccccc1)S(=O)(=O)c1ccc(C(=O)N(CCCN(C)C)c2nc3c(C)cccc3s2)cc1 | 25.1 µM (active) |
| O=C1C=C(Nc2ccccc2O)c2ccccc2C1=O | 12.6 µM (active) |
| COc1ccc(-c2nn(-c3ccccc3)cc2C(=O)NC(=S)NNC(=O)c2ccncc2)cc1 | 15.8 µM (active) |
| Cc1c(Cl)cccc1NC(=O)N1CCCN(c2nc(-c3ccccc3)ns2)CC1 | 10 µM (active) |
| COc1ccc(Cn2c(O)c(/C=N/NC(=O)c3cccnc3)c3ccccc3c2=O)cc1 | 14.1 µM (active) |
| CCN(CC)CCNC(=O)c1ccc(NC(=O)Cc2cccc3ccccc23)cc1 | 3.98 µM (active) |
| Cc1cc(C)n(CCC(=O)N/N=C/c2ccc(O)cc2O)n1 | 3.16 µM (active) |

| SMILES | Potency |
| --- | --- |
| O=C(Nc1nccs1)c1cccc(N2C(=O)c3cccc4c([N+](=O)[O-])ccc(c34)C2=O)c1 | 20 µM (active) |
| COC(=O)[C@H]1C[C@H](OC(=O)NC2CC2)[C@@]2(O)CN(S(=O)(=O)c3ccc(C)cc3)CC2[C@H]1C(=O)OC (stereo partly specified) | inactive |
| Cc1ccc(C(=O)N2CCN(c3ccc(NC(=S)NC(=O)c4cccs4)cc3)CC2)cc1 | inactive |
| Cc1c(C(=O)N2CCN(c3ccc(F)cc3)CC2)sc2ncnc(N3CCN(c4ccccn4)CC3)c12 | 2.82 µM (active) |
| Cc1cccc2c1-c1sc(C(=O)Nc3ccccc3N3CCN(C)CC3)cc1CO2 | 25.1 µM (active) |
| CCOC(=O)c1c(SCCN2CCCCC2)n(-c2ccccc2)c(=S)n(-c2ccccc2)c1=O | 22.4 µM (active) |
| CCCCCC(=O)N/N=C(\C)c1ccccn1 | 0.501 µM (active) |
| CCCCC(=O)NC(c1ccc(N(CC)CC)cc1)c1ccc2cccnc2c1O (stereo unspecified) | 0.355 µM (active) |
| CC(=O)N1CCN(c2ccc(Oc3ccc([N+](=O)[O-])c(C(F)(F)F)c3)cc2)CC1 | 11.2 µM (active) |
| N=c1c2c(n(Cc3ccc(Br)cc3)c3c1CCC3)CCCC2 | 1.12 µM (active) |
| COCC(C)n1c(C)cc(C(=O)COC(=O)c2cccn2C)c1C (stereo unspecified) | 2.24 µM (active) |
| CCOc1ccc(NS(=O)(=O)c2ccc(C(=O)NNC(=O)c3ccccc3O)cc2)cc1 | 15.8 µM (active) |
| Cc1ccc(C(=O)N/C(=C/c2ccc(-c3ccc([N+](=O)[O-])cc3)o2)C(=O)NCCCN(C)C)cc1 | 25.1 µM (active) |
| Cc1ccc(/C=C2\SC(=S)N(CCCC(=O)Nc3ccc(O)cc3)C2=O)cc1 | inactive |
| Cn1ncc2c(N3CCN(c4ccc(Cl)c(Cl)c4)CC3)ncnc21 | 1.58 µM (active) |
| Cc1cccc(NC(=O)CCC(=O)N/N=C/c2ccc(O)cc2O)c1 | 3.16 µM (active) |
| Cc1ccc(C)c(NC(=O)c2ccccc2NS(=O)(=O)c2cc([N+](=O)[O-])ccc2C)c1 | 2.51 µM (active) |
| O=C(Nc1ccc(Cl)cc1)Nc1nc(-c2sccc2Br)cs1 | 6.31 µM (active) |
| O=C(/C=C/NNC(=O)c1ccccc1)c1ccc([N+](=O)[O-])cc1 | 3.16 µM (active) |
| COc1ccc2c(-c3ccc(S(N)(=O)=O)cc3)c(-c3ccc(S(C)(=O)=O)cc3)sc2c1 | 28.2 µM (active) |
| O=C(Cn1nc2ccccc2n1)N/N=C/c1cc([N+](=O)[O-])ccc1O | 3.16 µM (active) |

| SMILES | Potency |
| --- | --- |
| Cn1cc(SCC(=O)Nc2nc3ccccc3s2)c2ccccc21 | 3.16 µM (active) |
| CCOc1ccc(Nc2c3ccccc3nc3ccccc23)cc1 | 12.6 µM (active) |
| COc1ccc(C(=O)Cn2c(C(=O)/C=C/c3ccccc3)nc3ccccc32)cc1 | 2.82 µM (active) |
| O=C(N/N=C/c1cc(Br)cc(Br)c1O)c1cccc(N2CCCC2=O)c1 | 2 µM (active) |
| CCn1c(C)nc2cc(C(=O)N/N=C(\C)c3ccc(OC)cc3O)ccc21 | 15.8 µM (active) |
| CC[n+]1ccccc1/C=C1\Sc2ccc(C)cc2N1C | 8.91 µM (active) |
| COc1cccc(-c2ccc(NC(=O)C3CCCN(Cc4cnn(C(C)C)c4)C3)cc2)c1 (stereo unspecified) | 3.16 µM (active) |
| CN(C)CCNc1ncnc2c1sc1nc(N3CCOCC3)c3c(c12)CC(C)(C)SC3 | 15.8 µM (active) |
| O=C(CSc1n[nH]c(-c2ccccn2)n1)Nc1ccccc1 | 15.8 µM (active) |
| CCc1nc2ccc(C(=O)NCCOc3ccc(OC)cc3)cn2c1N(CCC(C)C)CCN(C)C | 3.98 µM (active) |
| CCCn1ncc(CN2CCC(C(=O)Nc3cccc(-c4cccc(F)c4)c3)CC2)c1C | 28.2 µM (active) |
| COc1ccccc1N1CCN(Cc2cc(Br)c(O)c3ncccc23)CC1 | 3.55 µM (active) |
| Oc1ccc(CN2CCC(Cc3ccccc3)CC2)c2cccnc12 | 0.891 µM (active) |
| CCOc1ccccc1C(=O)Nc1ccc2nc(N3CCN(c4ncccn4)CC3)cc(C)c2c1 | 7.94 µM (active) |
| Cc1cc(OCC(=O)NC(C)c2ccccc2)ccc1[N+](=O)[O-] (stereo unspecified) | inactive |
| NC(Cc1ccc(F)cc1)c1csc(Nc2cc(NCc3ccco3)ncn2)n1 (stereo unspecified) | inactive |
| O=C(/C=C/c1ccccc1)c1cc(Br)ccc(=O)c1O | 28.2 µM (active) |
| CC(=O)N1CCCc2cc(S(=O)(=O)N3CCCC(C(=O)N4CCN(c5cc(C)ccc5C)CC4)C3)ccc21 (stereo unspecified) | 3.16 µM (active) |
| Cc1[nH]n(-c2ccccc2)c(=O)c1/C=N/NC(=O)c1ccccc1F | 4.47 µM (active) |
